Experimental findings from PubChem BioAssay (Tox21) are described below.

Results filed as inconclusive are left out. A call without a number means that no potency is given here. Activity calls are given as the source filed them. Calls follow the shape of the dose curve; as a rule, active = well fitted activation curve with a large enough effect in the signal ratio in the repeat runs (not every such curve was filed as active); inconclusive = weak or mixed curves; inactive = flat fitted curve, though single readings scatter; the % refers to the signal ratio.

A short description of this test: p53 small molecule agonists, cell-based qHTS assay (AID 1963582). To be noted: HCT-116 p53RE-bla reporter, beta-lactamase FRET ratio, 16 h; series mostly up to 66 µM. From the text:
National Center for Advancing Translational Sciences [NCATS]
Division of Preclinical Innovation [DPI]
U.S. Environmental Protection Agency [EPA]
National Institutes of Environmental Health Sciences [NIEHS]
National Toxicology Program [NTP]
U.S. Food and Drug Administration [FDA]
p53, a tumor suppressor protein, is activated following cellular insult, including DNA damage and other cellular stresses. The activation of p53 regulates cell fate by inducing DNA repair, cell cycle arrest, apoptosis, or cellular senescence. The activation of p53, therefore, is a good indicator of DNA damage and other cellular stresses. […] The activation of the reporter gene under culture conditions can be detected by fluorescence intensity. This cell line was used to screen the Tox21 10K compound library in a 1536-well plate format and to identify agonists that activate the p53 signaling pathway.
Tox21 Assay Protocol Summary:
The p53RE-bla cells were dispensed at 4,000 cells/5 ul/well in 1536-well black wall/clear bottom plates using a Multidrop dispenser. After the assay plates were incubated at a 37 C/5% CO2 incubator for 5 hours, 23 nL of compounds dissolved in DMSO, positive controls or DMSO only was transferred to the assay plate by a pin tool. The plates were incubated at 37 C for 16 hours. After 1 uL of LiveBLAzerTM B/G FRET substrate was added using a Flying Reagent Dispenser, the plates were incubated at room temperature for 2 hours, and fluorescence intensity was measured by an Envision plate reader.
For the compound `Cc1cc(Cl)ccc1N=CN(C)C`, the Potency entry was “inactive”.
The entry for `Oc1cc(Cl)ccc1Cl` is “inactive”.
The entry for `CC(C)[N+](C)(CCC(C(N)=O)(c1ccccc1)c1ccccc1)C(C)C` is “inactive”; for `Clc1ccc(C(c2ccc(Cl)cc2)C(Cl)(Cl)Cl)cc1` it is “inactive”; for `O=S1OCC2C(CO1)C1(Cl)C(Cl)=C(Cl)C2(Cl)C1(Cl)Cl` (stereo not given) it is “inactive”.
The entry for `NC(=O)CCl` is “inactive”; for `COc1cccc(C=O)c1` it is “inactive”; for `COS(=O)(=O)OC` it is “inactive”.
Turning to `Cc1ccc2ccccc2c1`, the Potency entry is “inactive”.
The entry for `Clc1nc(Cl)nc(Nc2ccccc2Cl)n1` is “inactive”; for `CCCCC(CC)C(=O)Cl` (stereo not given) it is “inactive”.
On to `CCC1(CC)C(=O)C=CNC1=O`, for which the Potency entry was “inactive”.
The entry for `CCOS(=O)(=O)OCC` is “inactive”.
The entry for `O=C(O)c1ccc(=O)[nH]c1` is “inactive”; for `Cc1cc(N=Nc2ccccc2C)ccc1N` it is “inactive”.
The entry for `CC(C#N)CCC#N` (stereo not given) is “inactive”; for `c1ccc2c(c1)oc1ccccc12` it is “inactive”; for `CCCCCc1cc(O)cc(O)c1` it is “inactive”.
Take `CCCCCCCCCCCCBr`: the Potency entry is “inactive”.
The entry for `CC(C)OC(=O)Nc1cccc(Cl)c1` is “inactive”; for `C1=Cc2cccc3cccc1c23` it is “inactive”; for `COC[C@H](C)N(C(=O)CCl)c1c(C)csc1C` it is “inactive”.
The entry for `CCN(Cc1ccc(Cl)nc1)/C(=C/[N+](=O)[O-])NC` is “inactive”; for `Nc1cnn(-c2ccccc2)c(=O)c1Cl` it is “inactive”; for `CC1(C)C(=O)NC(=O)NC1=O` it is “inactive”.
The entry for `CCN(CC)C1CCCCC1` is “inactive”; for `N#Cc1ccc(Cl)cc1` it is “inactive”.
On to `C=C(C#N)CCC#N`, for which the Potency entry is “inactive”.
The entry for `Clc1nc(Cl)nc(Cl)n1` is “inactive”; for `CCCCCCCCOC(=O)c1ccc(C(=O)OCCCCCCCC)c(C(=O)OCCCCCCCC)c1` it is “inactive”; for `Oc1ccc(Cl)cc1Cc1ccccc1` it is “inactive”.
The entry for `COC(=O)c1ccccc1N` is “inactive”.
On to `Nc1cccc(Cl)c1`, for which the Potency result was “inactive”.
The entry for `C=CCN(CC=C)C(=O)C(Cl)Cl` is “inactive”; for `CC(C)CON=O` it is “inactive”.
The entry for `CC(=O)C(Cl)Cl` is “inactive”.
The entry for `Nc1cccnc1` is “inactive”.
`ClCCN1CCOCC1`: the Potency entry was “inactive”.
The entry for `CNC(C)(C)Cc1ccccc1` is “inactive”.
The entry for `S=C1NCCN1` is “inactive”.
